Reference: the supplement of paper PMC8728848
Many of the other results were omitted from the sample, so the strongest signals are more common in it than they were.

Columns and labels:
Experiment in all cases: glycan array binding signal (z-score within array); higher = stronger binding
Conditions in all cases: glycan notation: IUPAC condensed, linker removed
[1] = molecular target: Fuc(a1-2)Gal
Procedure, shortened: (§1)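 Glycan array binding is given as a within-array Z-score, which can be read as non-binding when negative. The arrays, 3228 of them, came from the Consortium for Functional Glycomics database and were retained only where the protein sequence was available. Z-scores were averaged across arrays of the same protein sequence at different concentrations or buffers and across linkers.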

[2] = molecular target: Fuc(a1-2)Gal(b1-4)GlcNAc(b1-2)Man(a1-3)[Fuc(a1-2)Gal(b1-4)GlcNAc(b1-2)Man(a1-6)]Man(b1-4)GlcNAc(b1-4)[Fuc(a1-6)]GlcNAc
Procedure, shortened: as §1

[3] = molecular target: Fuc(a1-2)Gal(b1-4)GlcNAc(b1-6)GalNAc
Procedure, shortened: as §1

[4] = molecular target: Fuc(a1-2)Gal(b1-4)[Fuc(a1-3)]GlcNAc(b1-3)Gal(b1-4)[Fuc(a1-3)]GlcNAc(b1-3)Gal(b1-4)[Fuc(a1-3)]GlcNAc
Procedure, shortened: as §1

[5] = molecular target: Fuc(a1-2)Gal6S(b1-3)GlcNAc6S
Procedure, shortened: as §1

[6] = molecular target: Fuc(a1-2)[Gal(a1-3)]Gal(b1-3)GlcNAc
Procedure, shortened: as §1

[7] = molecular target: Fuc(a1-2)[Gal(a1-3)]Gal(b1-4)GlcNAc
Procedure, shortened: as §1

[8] = molecular target: Fuc(a1-2)[Gal(a1-3)]Gal(b1-4)GlcNAc(b1-2)Man(a1-3)[Fuc(a1-2)[Gal(a1-3)]Gal(b1-4)GlcNAc(b1-2)Man(a1-6)]Man(b1-4)GlcNAc(b1-4)[Fuc(a1-6)]GlcNAc
Procedure, shortened: as §1

[9] = molecular target: Fuc(a1-2)[GalNAc(a1-3)]Gal(b1-4)GlcNAc(b1-2)Man(a1-3)[Fuc(a1-2)[GalNAc(a1-3)]Gal(b1-4)GlcNAc(b1-2)Man(a1-6)]Man(b1-4)GlcNAc(b1-4)GlcNAc
Procedure, shortened: as §1

[10] = molecular target: Fuc(a1-3)[Gal(b1-4)]GlcNAc(b1-6)[Gal(b1-3)GlcNAc(b1-3)]Gal(b1-4)Glc
Procedure, shortened: as §1

[11] = molecular target: Gal(a1-3)Gal(b1-4)GlcNAc(b1-2)Man(a1-3)[Gal(a1-3)Gal(b1-4)GlcNAc(b1-2)Man(a1-6)]Man(b1-4)GlcNAc(b1-4)GlcNAc
Procedure, shortened: as §1

[12] = molecular target: Gal(a1-3)Gal(b1-4)GlcNAc(b1-3)GalNAc
Procedure, shortened: as §1

[13] = molecular target: Gal(b1-2)Gal
Procedure, shortened: as §1

[14] = molecular target: Gal(b1-3)Gal
Procedure, shortened: as §1

[15] = molecular target: Gal(b1-3)GlcNAc
Procedure, shortened: as §1

[16] = molecular target: Gal(b1-3)GlcNAc(b1-3)Gal(b1-4)GlcNAc
Procedure, shortened: as §1

[17] = molecular target: Gal(b1-3)GlcNAc(b1-3)Gal(b1-4)GlcNAc(b1-3)Gal(b1-4)GlcNAc(b1-2)[Gal(b1-3)GlcNAc(b1-3)Gal(b1-4)GlcNAc(b1-3)Gal(b1-4)GlcNAc(b1-6)]Man(a1-6)[Gal(b1-3)GlcNAc(b1-3)Gal(b1-4)GlcNAc(b1-3)Gal(b1-4)GlcNAc(b1-2)Man(a1-3)]Man(b1-4)GlcNAc(b1-4)[Fuc(a1-6)]GlcNAc
Procedure, shortened: as §1

[18] = molecular target: Gal(b1-3)[Fuc(a1-4)]GlcNAc
Procedure, shortened: as §1

[19] = molecular target: Gal(b1-3)[Fuc(a1-4)]GlcNAc(b1-2)Man
Procedure, shortened: as §1

[20] = molecular target: Gal(b1-3)[GlcNAc(b1-6)]GalNAc
Procedure, shortened: as §1

[21] = molecular target: Gal(b1-4)GlcNAc
Procedure, shortened: as §1

[22] = molecular target: Gal(b1-4)GlcNAc(b1-2)Man(a1-3)[GlcNAc(b1-4)][Gal(b1-4)GlcNAc(b1-2)Man(a1-6)]Man(b1-4)GlcNAc(b1-4)GlcNAc
Procedure, shortened: as §1

[23] = molecular target: Gal(b1-4)GlcNAc(b1-2)[Gal(b1-4)GlcNAc(b1-4)]Man(a1-3)[Gal(b1-4)GlcNAc(b1-2)[Gal(b1-4)GlcNAc(b1-6)]Man(a1-6)]Man(b1-4)GlcNAc(b1-4)GlcNAc
Procedure, shortened: as §1

[24] = molecular target: Gal(b1-4)GlcNAc(b1-3)Gal(b1-4)Glc
Procedure, shortened: as §1

[25] = molecular target: Gal(b1-4)GlcNAc(b1-3)Gal(b1-4)GlcNAc(b1-3)[Gal(b1-4)GlcNAc(b1-3)Gal(b1-4)GlcNAc(b1-6)]GalNAc
Procedure, shortened: as §1

[26] = molecular target: Gal(b1-4)GlcNAc(b1-3)GalNAc
Procedure, shortened: as §1

[27] = molecular target: Gal3S(b1-3)GalNAc
Procedure, shortened: as §1

B1: Tp0751, 83732 (protein)
chain: MSYYHHHHHHLESTSLYKKAGFQHGHVPPRRIPPHDTFGALPTAALPSNARDTAAHPSDTADNTSGSSTTTDPRSHGNAPPAPVGGAAQTHTQPPVQTAMRIALWNRATHGEQGALQHLLAGLWIQTEISPNSGDIHPLLFFDREHAEITFSRASVQEIFLVDSAHTHRKTVSFLTRNTAISSIRRRLEVTFESHEVIHVRAVEDVARLKIGSTSMWDGQYTRYHAGPASAPSP
glycan array binding signal (z-score) [1]: -0.265 | glycan array binding signal (z-score) [2]: 1.64 | glycan array binding signal (z-score) [3]: -0.071 | glycan array binding signal (z-score) [4]: 0.013 | glycan array binding signal (z-score) [5]: 1.11 | glycan array binding signal (z-score) [6]: 1.77 | glycan array binding signal (z-score) [7]: 0.066 | glycan array binding signal (z-score) [8]: -0.276 | glycan array binding signal (z-score) [9]: 0.638 | glycan array binding signal (z-score) [10]: 0.413 | glycan array binding signal (z-score) [11]: 0.262 | glycan array binding signal (z-score) [12]: -0.025 | glycan array binding signal (z-score) [13]: 2.31 | glycan array binding signal (z-score) [14]: 0.017 | glycan array binding signal (z-score) [15]: -0.323 | glycan array binding signal (z-score) [16]: -0.382 | glycan array binding signal (z-score) [17]: -0.07 | glycan array binding signal (z-score) [18]: -0.004 | glycan array binding signal (z-score) [19]: -0.163 | glycan array binding signal (z-score) [20]: -0.373 | glycan array binding signal (z-score) [21]: 0.21 | glycan array binding signal (z-score) [22]: -0.493 | glycan array binding signal (z-score) [23]: 0.31 | glycan array binding signal (z-score) [24]: -0.441 | glycan array binding signal (z-score) [25]: 1.78 | glycan array binding signal (z-score) [26]: -0.427 | glycan array binding signal (z-score) [27]: 3.13
